HCV inhibitor = inhibitors of hepatitis C virus infection | Potency, µM (series often up to 41.8 µM), usual class: inhibitors | Huh7.5.1 HCVcc-Cre infection, luciferase reporter, 44 h | 340,000 tested, 3.4% active
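Infectious HCV cell culture screen: compound-treated cells (1,000/well, pre-plated 4 h) are infected with HCVcc-Cre at roughly 0.5 moi and grown 44 h. Infection is quantified by luciferase signal after 15 min substrate incubation at room temperature.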
Lassa entry inh = Lassa virus entry inhibition; Potency, µM (series often up to 37.9 µM), usual class: inhibitors; 300,000 tested, 1.2% active; Lassa virus pseudotype entry inhibition, cell reporter; calls by dose curve; tested in HEK293 cells; further: nearly all actives have a fitted effect of over 50% in size
Marburg entry inh = Marburg virus entry inhibition | Potency, µM (highest dose often 37.8 µM), hits mostly inhibitors | 300,000 tested, 1.8% active | Marburg virus pseudotyped entry inhibition, cell reporter | AID 540276; calls by dose curve; tested in HEK293 cells
RE007 growth inh = less growth of the S. pombe RE007 Vpr strain. S. pombe RE007 Vpr strain, BacTiter-Glo ATP luminescence, 24 h. Potency, µM (highest dose often 92.2 µM), hits mostly inhibitors. 360,000 tested, 0.21% active; active means well fitted falling curve with a large enough effect; inconclusive means small, poorly fitted or top-dose-only effect; inactive means no such curve, though single readings can be large or run the other way; further: nearly all actives have a fitted effect of over 50% in size
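Fission yeast strain RE007, carrying one chromosomally integrated HIV-1 vpr copy, was seeded at OD 0.01 in PMG+AL medium with 23 nL pinned compound. After 24 h at 30 °C and 99% humidity, viability was read by BacTiter-Glo luminescence.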
Sm TGR block = inhibitors of Schistosoma mansoni thioredoxin glutathione reductase; Q962Y6; purified TGR, DTNB reduction, TNB absorbance 405 nm; Potency, µM (series often up to 114 µM), usual class: inhibitors; 360,000 tested, 3% active; AID 485364; further: nearly all actives have a fitted effect of over 60% in size
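TGR 20 nM + NADPH 100 uM (dispensed conc.), cpd preinc 15 min RT; start with NADPH (500 uM addition) then DTNB (15 mM addition). Kinetic TNB absorbance, 405 nm filter. Four-parameter Hill fit across titration.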
FMDV inh = antivirals against foot and mouth disease virus. 410,000 tested, 1.2% active. Potency, µM (titrated, usually from 57.9 µM), actives largely listed as inhibitors. FMDV antiviral cell-based qHTS; calls by dose curve; tested in HEK293T cells; further: read-out not given here; nearly all actives have a fitted effect of over 45% in size
A number is an active result. Hits are enriched below; roughly 7.2% of the tested compounds scored in any of these assays. Unless noted, the call rests on the fitted dose curve; in most records, active means well fitted curve in the direction sought with a large enough effect; inconclusive means small, poorly fitted or top-dose-only effect, or another doubt; inactive means no such curve, though single readings can be large; an effect the other way counts as inactive or inconclusive.

Cc1ccc(-c2ccnc(-n3ncc(C(=O)N(C)CC4CCCN(C)C4)c3C)n2)o1 (configuration not stated) was read as FMDV inh inactive.
CCN1C(Nc2ccccc2)=NC[C@@H]1Cc1ccccc1 was read as HCV inhibitor inactive, RE007 growth inh inactive, Sm TGR block 25µM and FMDV inh inactive.
For Cc1ccc2c(c1)CCCN2N=O the results were HCV inhibitor inactive, Lassa entry inh inconclusive, Marburg entry inh inconclusive, RE007 growth inh inactive, Sm TGR block inactive and FMDV inh inactive.
`COc1ccc(NC(=O)CSc2oc(-c3cccs3)nc2S(=O)(=O)c2ccc(Br)cc2)c(OC)c1` gave Lassa entry inh inactive, Marburg entry inh inconclusive, Sm TGR block inconclusive and FMDV inh inactive.
O=C(Nc1ccc(F)cc1F)c1ccc(-n2cccn2)c([N+](=O)[O-])c1 was read as HCV inhibitor inactive, Lassa entry inh inactive, Marburg entry inh inactive, RE007 growth inh inactive, Sm TGR block 44.7µM and FMDV inh inactive.
`O=C(/C=C/c1ccco1)NC(=S)Nc1cc(C(F)(F)F)ccc1N1CCOCC1` gave HCV inhibitor inactive, Lassa entry inh inactive, Marburg entry inh inconclusive, RE007 growth inh inactive, Sm TGR block inconclusive and FMDV inh inactive.
`O=C(O)C1=C[C@@H](c2ccccc2)C[C@@H](OCc2ccc(CO)cc2)O1` gave HCV inhibitor inactive, RE007 growth inh inactive, Sm TGR block inconclusive and FMDV inh inactive.
For CC(=O)CCc1oc2ccc(C)cc2c1-c1ccc(C)o1 the results were HCV inhibitor inconclusive, Lassa entry inh inactive, Marburg entry inh inactive, RE007 growth inh inactive, Sm TGR block 25µM and FMDV inh inactive.
Screening Cc1cccnc1NC(=S)NC(=O)/C=C/c1ccco1 returned HCV inhibitor inactive, Lassa entry inh inconclusive, Marburg entry inh inactive, RE007 growth inh inconclusive, Sm TGR block inconclusive and FMDV inh inactive.
For COc1ccc2[nH]c3c(c2c1)CCNC3c1ccc([N+](=O)[O-])o1 (configuration not stated) the results were HCV inhibitor inactive, Sm TGR block 0.89µM and FMDV inh inactive.
COc1cc(=O)n2c(c1C(=O)N(C)Cc1ccsc1)CCN(Cc1cnn(C)c1C)CC2 was read as FMDV inh inactive.
Screening COc1ccc(C2(C)NC(=O)N(CC(=O)NC(C)c3ccc(CC(C)C)cc3)C2=O)cc1 (configuration not stated) returned HCV inhibitor inconclusive, RE007 growth inh inactive, Sm TGR block inactive and FMDV inh inactive.
`CC1(C)c2ssc(=S)c2-c2ccccc2N1C(=O)CSC1=NCCS1` gave HCV inhibitor inconclusive, Lassa entry inh inactive, Marburg entry inh inconclusive, RE007 growth inh inactive, Sm TGR block inactive and FMDV inh inconclusive.
For COC(=O)c1sccc1NC(=O)c1cccc(F)c1 the results were HCV inhibitor inactive, Lassa entry inh inactive, Marburg entry inh inactive, RE007 growth inh inactive and FMDV inh inactive.
COc1ccc(C(=O)NC(=S)Nc2ccc(N3CCOCC3)cc2)cc1Cl was read as HCV inhibitor inconclusive, Lassa entry inh inconclusive, Marburg entry inh inconclusive, RE007 growth inh inactive, Sm TGR block 20µM and FMDV inh inactive.
`COC(=O)c1c(NC(=O)CCl)sc(C(=O)N2CCOCC2)c1C` gave HCV inhibitor inconclusive, Lassa entry inh inconclusive, Marburg entry inh inconclusive, RE007 growth inh inactive, Sm TGR block 32µM and FMDV inh inactive.
For O=c1c2ccccc2nc(N/N=C/c2ccc(O)cc2)n1O the results were HCV inhibitor inactive, Lassa entry inh inactive, Marburg entry inh inactive, RE007 growth inh inactive, Sm TGR block inactive and FMDV inh inactive.
`Cc1ccc2c(c1)-c1c(ssc1=S)C(C)(C)N2C(=O)CSc1nncn1C` gave HCV inhibitor 10µM, Lassa entry inh inconclusive, Marburg entry inh inconclusive, RE007 growth inh inactive, Sm TGR block inactive and FMDV inh inconclusive.
`O=C(NCCN1CCOCC1)C(=O)NCC1OCCN1S(=O)(=O)c1ccc(F)cc1` (configuration not stated) gave HCV inhibitor inactive, Lassa entry inh inactive, Marburg entry inh inactive, RE007 growth inh inactive, Sm TGR block inactive and FMDV inh inactive.
For CCCCOCCCNC(=O)C[C@@H]1C[C@@]2(C(=O)OCC)CCC=C2N(Cc2ccco2)C1=O the results were RE007 growth inh inactive and FMDV inh inactive.
COc1ccc(CNCCC(c2ccc(OC(C)C)cc2)c2ccccc2OC)cc1OC (configuration not stated) was read as HCV inhibitor 13µM, Lassa entry inh inconclusive, Marburg entry inh inconclusive, RE007 growth inh inactive, Sm TGR block inactive and FMDV inh inconclusive.
For COc1ccc(NC(=O)c2cnc3ccccn3c2=O)c(OC)c1 the results were HCV inhibitor inactive, RE007 growth inh inactive and FMDV inh inactive.
Screening Cc1[nH]c2ccccc2c1C(c1ccccn1)N1CCC(C(N)=O)CC1 (configuration not stated) returned HCV inhibitor inactive, Lassa entry inh inactive, Marburg entry inh inactive, RE007 growth inh inactive, Sm TGR block 0.35µM and FMDV inh inconclusive.
CCOc1cc2[nH]c(=O)n(CCCCC(=O)N3CCN(c4cccc(Cl)c4)CC3)c(=O)c2cc1OCC was read as Lassa entry inh inconclusive, Sm TGR block inactive and FMDV inh 25µM.
Screening O=C(NC(=S)Nc1ccc(N2CCOCC2)cc1)c1ccc(Cl)cc1 returned HCV inhibitor inactive, Lassa entry inh inactive, Marburg entry inh inconclusive, RE007 growth inh inactive, Sm TGR block inactive and FMDV inh inconclusive.
`CCC(=O)N1CCc2cc(Br)cc(S(=O)(=O)N3CCC(C(=O)Nc4cccc(C)c4)CC3)c21` gave Lassa entry inh inactive, Marburg entry inh inactive, Sm TGR block inactive and FMDV inh inactive.
`Cc1cc(C(F)(F)F)cc(NNC(=O)NC(=O)c2c(F)cccc2Cl)n1` gave HCV inhibitor inactive, Lassa entry inh inconclusive, Marburg entry inh 7.1µM, RE007 growth inh inactive, Sm TGR block inactive and FMDV inh inactive.
`CC(C)CC(C(=O)NC1CCCCC1)N(Cc1cccs1)C(=O)c1snc(C(N)=O)c1N` (configuration not stated) gave HCV inhibitor 13µM, RE007 growth inh inactive, Sm TGR block inactive and FMDV inh inactive.
Screening Cc1cc(C)c(C(=O)/C=C/c2ccc(C(C)C)cc2)c(=O)[nH]1 returned HCV inhibitor inactive, Lassa entry inh inconclusive, Marburg entry inh inconclusive, RE007 growth inh inactive, Sm TGR block inactive and FMDV inh 31.6µM.
For O=C(N/N=C/c1ccc(N2CCOCC2)o1)c1ccccc1[N+](=O)[O-] the results were HCV inhibitor inactive, Lassa entry inh inconclusive, Marburg entry inh inconclusive, RE007 growth inh inactive, Sm TGR block 8.9µM and FMDV inh inactive.
For C#CCSc1nsc(SCC#C)c1C#N the results were HCV inhibitor 11µM, Lassa entry inh inactive, Marburg entry inh inactive, RE007 growth inh inactive and Sm TGR block 35µM.

Bioassay records: PubChem, National Center for Advancing Translational Sciences (NCATS)
